Assay results as given in PubChem BioAssay (NCI).
About 79,000 compounds went through this panel and 15% of them were active in at least one assay; those are over-represented in the sample as a whole. Cut-off read from the data, not from the text of the source: active = growth inhibition above about 70%; inactive = the rest.

Columns and labels:
[1] = NCI Yeast Anticancer Drug Screen. Data for the rad50 strain (AID 155);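 note: 0% = growth of vehicle-only cultures of the same strain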; conditions: S. cerevisiae rad50 strain growth inhibition; at 50.0 µM; hits give high values
Procedure, shortened: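 Relative growth inhibition (compound vs vehicle) was measured in yeast with a defined repair-gene alteration.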

[2] = NCI Yeast Anticancer Drug Screen. Data for the mec2-1 strain (AID 157); conditions: S. cerevisiae mec2-1 strain, at 50.0 µM, hits give high values
Procedure, shortened: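 Yeast mec2-1 mutant treated with compound. Readout: growth inhibition vs vehicle controls.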

[3] = NCI Yeast Anticancer Drug Screen. Data for the sgs1 mgt1 strain (AID 161);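 note: 0% = growth of cultures given vehicle only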; conditions: S. cerevisiae sgs1 mgt1 strain, at 50.0 µM, hits give high values
Procedure, shortened: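 Read-out: growth inhibition vs vehicle controls. Cells: mutant yeast strain deficient in DNA damage repair.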

[4] = NCI Yeast Anticancer Drug Screen. Data for the cln2 rad14 strain (AID 165);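 note: 0% = growth equal to vehicle treated cultures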; conditions: S. cerevisiae cln2 rad14 strain, at 50.0 µM, hits give high values
Procedure, shortened: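 cln2 rad14 yeast strain; compound exposure; growth inhibition read vs vehicle controls.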

[5] = NCI Yeast Anticancer Drug Screen. Data for the bub3 strain (AID 167); conditions: S. cerevisiae bub3 mutant strain, at 50.0 µM, hits give high values
Procedure, shortened: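 Screening used yeast with an engineered genetic alteration affecting cell cycle control. Compound-exposed cultures were compared with vehicle cultures, and reduced growth was taken as inhibition.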

[6] = NCI Yeast Anticancer Drug Screen. Data for the mlh1 rad18 strain (AID 175); conditions: S. cerevisiae mlh1 rad18 strain growth inhibition; at 50.0 µM; hits give high values
Procedure, shortened: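 Yeast w/ defined DNA-repair lesions; compound exposure; growth vs vehicle controls → % inhibition.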

Measured: growth inhibition

O=c1cc(-c2ccc(O)cc2)oc2cc(O)cc(O)c12
inactive: [1] 5.85% | [2] -5.65% | [3] -8.45% | [4] -43.5% | [5] -20.9% | [6] -14.9%

Cc1cc(Cl)nc(Nc2ccccc2)n1
inactive: [1] 13.1% | [2] -2.5% | [3] 3.8% | [4] -1.8% | [5] 9.25% | [6] 13.7%

CCOC(=O)N1c2ccccc2S(=O)(=O)c2ccccc21
inactive: [1] 40.5% | [2] -10.3% | [3] -26.4% | [4] -16.1% | [5] -22.9% | [6] -52.2%

CCCCCC(=O)Oc1ccccc1OC
inactive: [1] -8.1% | [2] -5.55% | [3] 1.15% | [4] -29.4% | [5] -7.85% | [6] -7.9%

Cc1ccc(NC(=O)Nc2ccc(C)cc2)cc1
inactive: [1] 0.7% | [2] -14.9% | [3] -12.8% | [4] -9.25% | [5] -2.3% | [6] -18.1%

N#CC(=S)Nc1ccc(Cl)c(Cl)c1
inactive: [1] -4.8% | [2] 27.9% | [3] 22.6% | [4] -36% | [5] -1.95% | [6] 31.8%

O=c1cc(-c2ccccc2)c2cc3c(=O)ccoc3cc2o1
inactive: [1] 12.8% | [2] 27.1% | [3] 12% | [4] 14.9% | [5] -1.55% | [6] 0.95%

Fc1ccc(NC(=S)Nc2ccc(F)cc2)cc1
inactive: [1] -19.4% | [2] -5.8% | [3] -10.7% | [4] -6.65% | [5] 15.1% | [6] 3.4%

CC(=O)NC1(C)C(C)C2CC1C(C)C2(C)C (stereo not drawn)
inactive: [1] 13.2% | [2] -13.8% | [3] -44% | [4] -0.55% | [5] -30.6% | [6] -34.6%

CCc1nc(N)nc(N)c1-c1ccc(Cl)c(N=CN(C)C)c1
inactive: [1] 31.8% | [2] 23.1% | [3] 26.9% | [4] 29.8% | [5] 16.6% | [6] 51.5%

Cc1c(C)c(CC(=O)N2CC2)c(C)c(C)c1CC(=O)N1CC1
inactive: [1] -23.4% | [2] 9.75% | [3] -3.9% | [4] -26.1% | [5] 2.65% | [6] -36.2%

O=C(c1ccc(Cl)cc1)c1cc([N+](=O)[O-])cc([N+](=O)[O-])c1
inactive: [1] -0.35% | [2] 3% | [3] -2.45% | [4] -49.6% | [5] 22.8% | [6] -8.75%

CCc1ccccc1NC(=O)C(=O)C1C(=O)N(c2ccccc2)N=C1N (stereo not drawn)
inactive: [1] -10.2% | [2] -31.4% | [3] -3% | [4] 21.4% | [5] -34.5% | [6] -22%

CC(C)CC1NC(=O)C(C(C)C)NC(=O)CC(C)COC(=O)C(CC(C)C)N(C)C(=O)C(C(C)C)NC(=O)C(C(C)C)OC1=O (stereo not drawn)
inactive: [1] -8.2% | [2] -3.7% | [3] 7.55% | [4] 7.95% | [5] 8.1% | [6] 14.3%

CCCCCCC(C)CC1=C(O)c2ccccc2C(=O)C1=O (stereo not drawn)
inactive: [1] -18.5% | [2] 7.55% | [3] -1.9% | [4] -38.4% | [5] 13.6% | [6] 5.25%

Nc1nnc2nc(CC(=O)c3ccc(F)cc3)c(CC(=O)c3ccc(F)cc3)nn12
inactive: [1] -3.6% | [2] 30.3% | [3] 6.6% | [4] -2.7% | [5] 1.2% | [6] 6.7%

CC(=O)Nc1c(F)cc(F)cc1[N+](=O)[O-]
inactive: [1] -28.4% | [2] -3.4% | [3] -12.4% | [4] -16.8% | [5] -18.8% | [6] 10.3%

CCOc1ccccc1NC(=S)NC1CCCCC1
inactive: [1] -8.65% | [2] -9.3% | [3] 3.7% | [4] -17.2% | [5] 25.1% | [6] -6.3%

COC(=O)C(c1ccccc1)C(CBr)(OC)c1ccccc1 (stereo not drawn)
inactive: [1] 18.8% | [2] 8.85% | [3] 12.5% | [4] 15.8% | [5] 13.6% | [6] 27.1%

O=C(O)c1cc(Nc2nc(Cl)nc(Cl)n2)ccc1-c1c2ccc(=O)cc-2oc2cc(O)ccc12
inactive: [1] 37.2% | [2] 21.3% | [3] 22.7% | [4] 10% | [5] -1.15% | [6] 49.5%

CCOC(=O)[n+]1c(C)ccc2ccccc21
inactive: [1] -20% | [2] -10.9% | [3] -9.55% | [4] -23.8% | [5] 11% | [6] -13.8%

O=C(Nc1ccccc1Cl)c1ccc(Cl)cc1
inactive: [1] 4.75% | [2] 14.9% | [3] 8.05% | [4] -16.2% | [5] 29.1% | [6] -4.75%

CS(=O)(=O)Nc1cccc(C(=O)O)c1
inactive: [1] 28.6% | [2] -0.05% | [3] 14.8% | [4] -2.85% | [5] -28.9% | [6] -23%

c1ccc2cc(Nc3ccc(Nc4ccc5ccccc5c4)cc3)ccc2c1
inactive: [1] 0.25% | [2] 4.4% | [3] 12.3% | [4] 14.7% | [5] 27.2% | [6] 2.6%

COc1ccc(Cc2c[nH]c3cc(OC)c(OC)cc23)cc1OC
inactive: [1] -22.8% | [2] -9% | [3] 18.9% | [4] -57.8% | [5] 10.1% | [6] -1.4%

O=C(NNc1c(F)c(F)c(C(F)(F)F)c(F)c1F)c1ccccc1
inactive: [1] 3.55% | [2] -19.1% | [3] -10.9% | [4] -64.3% | [5] -14.8% | [6] -19.1%

C/C(CC(=O)Nc1ccc(Cl)c(Cl)c1)=N/NC(=O)C[n+]1ccccc1
inactive: [1] 16.8% | [2] 5.15% | [3] 7.45% | [4] -19.6% | [5] 5.85% | [6] 29.2%

Nc1nn2c(nc(N)c3c(N)[nH]nc32)c1N=Nc1ccc(Br)cc1
inactive: [1] -1.35% | [2] 11.8% | [3] -4.95% | [4] 10.2% | [5] 13.2% | [6] 0.1%

COc1ccccc1NC(N)=S
inactive: [1] -9.1% | [2] -8.5% | [3] 5.65% | [4] 3.25% | [5] -4% | [6] -26.9%

Nc1nc(-c2ccccn2)cc(-c2cc(-c3ccccn3)nc(N)n2)n1
inactive: [1] -12.1% | [2] -11.6% | [3] -18.2% | [4] -0.7% | [5] -9.75% | [6] 6.25%

C[Si](C)(OCCS(=O)(=O)O)C1(Cc2cccc3ccccc23)S(=O)(=O)OCCOS1(=O)=O
inactive: [1] 13.6% | [2] -9.55% | [3] 2.6% | [4] 18.1% | [5] 13.1% | [6] 17.2%

COc1cc(=O)cc2n(-c3cc(OC)c(O)c(OC)c3)c3ccccc3nc1-2
inactive: [1] 23.6% | [2] 0.1% | [3] 5.95% | [4] 6% | [5] -8.3% | [6] 23.5%

C/C(C(=O)O)=C(\C)c1ccccc1
inactive: [1] -0.7% | [2] -0.75% | [3] -0.9% | [4] -15.6% | [5] 2.1% | [6] 5.2%

CCCCCCCCCCCCCCNC(=O)C(C)O (stereo not drawn)
inactive: [1] 2% | [2] -23.8% | [3] -15.7% | [4] -35.2% | [5] 11.3% | [6] -2.2%

C/C=C(/C(=O)NC(N)=O)C(C)C
inactive: [1] -3.65% | [2] 3.15% | [3] -20.1% | [4] -48.3% | [5] -2.55% | [6] -2.85%

O=c1oc2ccccc2c(=O)n1O
inactive: [1] 65.8% | [2] 10.3% | [3] 10.1% | [4] 9.4% | [5] 30.1% | [6] 43.1%

CCCC(=O)C(N)Cc1ccc(O)cc1 (stereo not drawn)
inactive: [1] -16.6% | [2] -10.3% | [3] 4.35% | [4] -9.35% | [5] -16.1% | [6] -1.7%

CC(N)CCC(=O)O (stereo not drawn)
inactive: [1] -16.1% | [2] -27.4% | [3] -15.7% | [4] -27.2% | [5] -32.1% | [6] -31%
